MOR-DOR ag – agonists of OPRM1-OPRD1 heterodimerization, primary screen, cell-based, luminescence. Mu-type opioid receptor (Homo sapiens) + Delta-type opioid receptor (Homo sapiens), …. cells. activation, % at 9.3 µM. actives 0.3% (n = 340,000); in the data active = activation above about 18%;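 note: 0% = vehicle-treated cells and 100% = reference agonist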
Target sequence (P35372 whole entry, looked up): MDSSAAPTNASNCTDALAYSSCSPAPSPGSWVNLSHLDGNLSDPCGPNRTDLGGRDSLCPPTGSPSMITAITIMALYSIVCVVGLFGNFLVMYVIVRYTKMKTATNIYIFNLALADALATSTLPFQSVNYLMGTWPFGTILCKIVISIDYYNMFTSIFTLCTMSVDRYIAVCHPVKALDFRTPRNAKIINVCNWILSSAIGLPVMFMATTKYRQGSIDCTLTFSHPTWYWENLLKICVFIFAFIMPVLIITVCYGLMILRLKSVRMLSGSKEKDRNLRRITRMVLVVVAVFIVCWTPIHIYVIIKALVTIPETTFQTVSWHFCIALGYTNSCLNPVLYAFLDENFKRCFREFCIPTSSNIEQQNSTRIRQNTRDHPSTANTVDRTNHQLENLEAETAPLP
Target sequence (P41143 whole entry, looked up): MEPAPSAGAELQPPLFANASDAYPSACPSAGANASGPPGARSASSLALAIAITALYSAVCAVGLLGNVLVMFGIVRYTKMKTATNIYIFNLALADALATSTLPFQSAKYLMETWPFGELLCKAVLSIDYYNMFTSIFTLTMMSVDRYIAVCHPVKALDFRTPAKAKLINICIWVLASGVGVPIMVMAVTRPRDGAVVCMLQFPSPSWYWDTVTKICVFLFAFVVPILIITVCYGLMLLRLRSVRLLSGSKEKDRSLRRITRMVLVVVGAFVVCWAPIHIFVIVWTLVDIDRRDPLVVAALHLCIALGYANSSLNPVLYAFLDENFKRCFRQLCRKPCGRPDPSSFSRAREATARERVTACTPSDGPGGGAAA
HTR5A ag ctr – HTR5A agonists in luminescence cell assay, primary screen, counter-screen for OPRM1-OPRD1 heterodimer agonist project, full-deck HTS | cell-based | activation, % at 9.3 µM | actives 0.61% (n = 340,000); in the data active = activation mostly above about 9.5%, no sharp cut-off; inactive = mostly below about 7.6%;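 note: 0% = cells with vehicle only and 100% = reference agonist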
HTR5A inv ctr – HTR5A inverse agonists in luminescence cell assay, primary screen, counter-screen for OPRM1-OPRD1 heterodimer inverse agonist project, full-deck HTS | inhibition, % at 9.3 µM | AID 504634, 2011 | actives 0.083% (n = 340,000) | HTR5A cell line, inverse agonism; in the data active = inhibition mostly above about 23%, no sharp cut-off; inactive = mostly below about 18%;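 note: 0% = cells with DMSO and 100% = no-cell wells with DMSO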
MOR-DOR inv ag – inverse agonists of MOR-DOR heterodimerization, primary screen, cell-based, luminescence; Mu-type opioid receptor (Homo sapiens) + Delta-type opioid receptor (Homo sapiens), …; cell-based MOR-DOR heterodimer luminescence, inverse agonism; inhibition, % at 9.3 µM; actives 0.21% (n = 340,000); in the data active = inhibition above about 22%, passing the limit was not always enough;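 note: 0% = cells with DMSO and 100% = wells without cells with DMSO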
* = called active by the depositor. Rows were chosen to be rich in hits. Some 1.1% of all compounds tested hit in one or more screens of this group.

SMILES	MOR-DOR ag	HTR5A ag ctr	HTR5A inv ctr	MOR-DOR inv ag
Cc1cc(C(C)(C)C)c(OC(=O)[C@@H]2OC(c3ccccc3)=C[C@H]2c2ccccc2)c(C(C)(C)C)c1	-2.4	6.6	-4.9	13.6
CCn1c(-c2ccccc2)c[nH]c1=S	-0.1	-0.4	-4.0	0.3
c1ccc2c(c1)NC1(CCCCC1)n1c-2nc2ccccc21	1.1	13.7*	12.8	-6.2
Fc1ccc(-n2cc(-c3ccccc3)c3c(NN4CCOCC4)ncnc32)cc1	-5.6	-17.1	45.7*	33.6*
O=C1c2ccccc2C(=O)N1Nc1ccc([N+](=O)[O-])cc1[N+](=O)[O-]	-2.5	-9.5	35.3*	12.2
CS(=O)(=O)N1CCN(c2ccc(NC(=O)c3ccc(-c4ccc(Cl)cc4)o3)cc2)CC1	9.6	11.8*	-39.2	-54.9
Cn1c(N2CCN(S(=O)(=O)c3ccc(F)cc3)CC2)nc2ccccc21	-2.1	-1.4	17.2	10.0
O=C(CSc1nnc(-c2ccccc2O)o1)N1CCOCC1	-0.4	-2.7	7.8	2.7
CC1CN(c2ncnc3c2c(-c2ccccc2)cn3-c2ccc(F)cc2)CC(C)O1 (centres undefined)	-12.8	-20.8	77.0*	61.9*
CCc1nc(NC(=O)Cc2csc(C)n2)sc1C(=O)OC	-1.8	7.4	-28.6	10.4
CCc1ccc(OCCOCC(O)CNC2CCCC2)cc1 (centres undefined)	1.1	1.1	-2.8	-5.4
CN1CCN(S(=O)(=O)c2ccc(Br)c3ccccc23)CC1	-1.0	10.9*	-41.0	4.8
Cc1ccc(-c2csc(Cc3nc(-c4cc5ccccc5oc4=O)cs3)n2)cc1	3.0	-1.1	2.5	-18.1
CCCCCCCCCCOC(=O)Cn1c(COc2cccc(C)c2)[n+](C)c2ccccc21	7.5	12.6*	-46.6	-35.8
Cc1nc2c(c(=O)c3ccccc3n2C)c(=O)n1C1CCCCCC1	-3.7	7.1	-0.2	18.0
COc1ccccc1C(=O)NCCC(=O)Nc1ccc(S(=O)(=O)N2CC(C)CC(C)C2)cc1 (centres undefined)	-0.9	4.7	2.5	3.4
CC(=O)NC12CC3CC(C1)CC(C(=O)N1CCN(S(=O)(=O)c4ccc(Cl)s4)CC1)(C3)C2	-1.2	11.3*	-4.9	6.2
CCOC(=O)C(Cc1c[nH]c2ccccc12)NC(=O)c1ccccc1Br (centres undefined)	-0.8	-1.8	6.7	3.8
CC(=O)NS(=O)(=O)c1ccc(NC(=O)COc2cccc3c2OC(C)(C)C3)cc1	-2.7	3.0	-23.1	17.5
O=C(COc1ccc2ccc(=O)oc2c1)NCCCN1CCCC1=O	-0.6	12.6*	-8.2	2.9
COc1ccc(/C=N/NC(=O)c2sccc2C)c2ccccc12	11.4	13.4*	-15.5	-57.1
COc1ccccc1N/C=C(\C#N)c1nc2ccccc2[nH]1	3.7	12.6*	-35.8	-26.6
Cc1ccc(Nc2cc(C)nn2-c2nc(C)cc(C)n2)cc1	-1.9	-1.7	-1.0	10.7
O=C(CN1C(=O)NC2(CCOc3ccccc32)C1=O)N1CCCCC1 (centres undefined)	-0.9	4.2	-10.2	3.8
CC(=O)Nc1ccc(NC(=O)c2nc(S(=O)(=O)Cc3ccccc3)ncc2Cl)cc1	2.0	-3.8	14.2	-10.3
SMILES	MOR-DOR ag	HTR5A ag ctr	HTR5A inv ctr	MOR-DOR inv ag
CSCC(C)N1CCC(CCC(=O)NC2CC2)CC1 (centres undefined)	-3.9	11.9*	8.6	20.1
C=CCNC(=O)c1cc2c(=O)n3ccccc3nc2s1	-2.7	1.6	-5.9	12.7
Cc1ccccc1NC(=O)OCc1ccccc1	-3.2	0.7	-2.5	15.8
O=C(COc1cccc(Br)c1)Nc1ccc(Cl)c(S(=O)(=O)N2CCOCC2)c1	1.4	9.3*	-36.2	-6.9
CC(C)Cc1ccc(S(=O)(=O)N2CCN(c3ccccn3)CC2)cc1	1.5	-0.7	2.3	-7.0
CC1CCCCN1CCNC(=O)c1ccc2c(c1)N(Cc1ccccc1F)C(=O)c1ccccc1S2=O (centres undefined)	-2.5	0.3	14.6	12.3
COc1cccc(C(=O)Nc2ccc(NC(=O)c3cc4ccccc4o3)c(OC)c2)c1	7.3	13.2*	-49.6	-36.1
COc1ccccc1NC(=O)c1ccc(NC(=O)c2nc3nccc(C)n3n2)cc1	-2.5	-2.1	5.3	10.5
Cc1cc(C)n2nc(NCc3cccc(Br)c3)nc2n1	0.5	11.7*	-35.8	-2.7
COc1ccc(Cl)cc1Nc1nc(C)nc2c1nnn2Cc1ccccc1	5.2	-3.8	-24.3	-26.6
CC(C)Oc1cccc(C(=O)N/N=C/c2ccoc2)c1	0.2	0.0	-6.5	-1.4
Cc1ccccc1C(=O)Nc1ccnn1C1CCN(Cc2ccc(CO)o2)CC1	-1.1	2.4	6.0	5.8
CCOC(=O)CNC(=O)CSc1nc(N(C)C)nc(N2CCOCC2)n1	2.8	11.2*	-10.9	-12.9
O=C(CCCn1c(=O)[nH]c2cc(Cl)ccc2c1=O)NC1CCCCCCC1	-0.6	3.3	9.2	3.7
CCN(CC)c1ccc(/C=N/NC(=S)NCc2ccccc2)cc1	2.3	13.7*	8.3	-13.3
CC1CCN(CCCn2c(=S)[nH]c3c(sc4ccccc43)c2=O)CC1	-2.5	-1.4	3.6	11.7
CCc1nnc(NC(=O)CSc2nc3cc(OC)c(OC)cc3cc2C)s1	-1.1	3.4	-8.8	6.2
COc1cc(/C=N/N=C2/C(=O)Nc3ccccc32)ccc1O	-2.6	-4.7	12.3	13.4
NS(=O)(=O)c1ccc(CNS(=O)(=O)c2ccc3ccccc3c2)cc1	-3.7	-4.6	4.8	20.6
CCCCCn1nc(C)c(/C=N/NC(=O)c2ccoc2C)c1C	-1.6	6.4	-20.6	9.2
CC12CCC(C(=O)N(CSC(=S)N/N=C\c3ccccc3)C1=O)C2(C)C (centres undefined)	0.7	10.3*	-11.1	-3.8
CN(C)/C=C1/N=C(c2ccccc2)OC1=O	-0.7	1.8	-6.5	3.1
CN(C)S(=O)(=O)c1ccc(C(=O)NNC(=O)C23CC4CC(CC(C4)C2)C3)cc1	-2.9	-3.9	9.6	12.6
OC(CNCC1COc2ccccc2O1)COc1ccc(Cl)cc1 (centres undefined)	6.0	9.6*	-35.5	-28.4
COc1ccc(S(=O)(=O)N2CCC(C(=O)N[C@@H](C)C(=O)NCc3ccccc3OC)CC2)cc1	-2.1	1.7	-4.0	11.2
COc1ccc(C(=O)NCCc2c[nH]c3ccc(OC)cc23)cc1	-2.6	3.0	-11.2	11.7
O=C(CCC(=O)N(c1ccccc1)C(C(=O)NC1CCCC1)c1ccncc1)Nc1cccnc1 (centres undefined)	-3.3	3.5	-20.2	20.4
CCN(CC(=O)Nc1c(F)cccc1F)C(=O)CC1CCCC1	-3.3	10.5*	-28.6	17.3
O=C(NC1CCCCC1)NC1(C(=O)NCCCN2CCOCC2)CCCCC1	-1.7	10.5*	-3.8	10.6

Bioassay records from PubChem BioAssay.
